Bioassay records from PubChem BioAssay.
Sampled rows, rich in hits. Any-hit rate of the full collection: about 3.7%.
FEN1 inhibitor: blocks human flap endonuclease 1; P39748; Recombinant FEN1 flap cleavage, fluorescence, 15 min; Potency, µM (titrated, usually from 114 µM), inactives show top-dose activity change, negative = inhibition, hits mostly inhibitors; 390,000 tested, 0.35% active; AID 588795; also: potency is read from the fitted curve at half-maximal effect; % is scaled to controls: 0 for no effect and ±100 for the full control effect; nearly all actives have a fitted effect of over 65% in size
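FEN1 at 10 nM preincubated with compounds 15 min at room temperature, then flap DNA substrate added at 50 nM final. Signal read at 0 and 15 min; concentration-response fitted with four-parameter Hill equation.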
VDR inh: blocks the human vitamin D receptor | P11473 | VDR-SRC2-3 peptide fluorescence polarization, 2 h | Potency, µM, without a hit: max response, negative = inhibition, actives largely listed as inhibitors | 400,000 tested, 0.93% active | AID 504847; also: potency is read from the fitted curve at half-maximal effect; % is scaled to controls: 0 for no effect and ±100 for the full control effect
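Two reagent solutions held at 4 deg C in the dark were dispensed, compounds pinned at 23 nl, and the mixture incubated 2 h at room temperature. Read-out: fluorescence polarization of VDR–SRC2-3 peptide binding.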
TCR act: T cell receptor activation; Potency, µM (highest dose often 9.22 µM), for the others: at the highest dose activation of IL-2 secretion, most hits filed as activators; 330,000 tested, under 10 active; primary human leukocytes, anti-CD3, IL-2 HTRF, 48 h; AID 504894; also: % of control where 0% means no effect
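Primary human leukocytes receive a-CD3 beads and test compound and are incubated 48 hr. Secreted IL-2 is then assayed by HTRF, measuring 665nm acceptor emission after 320nm excitation of the europium donor.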
WRN inhibitor: WRN helicase (human) inhibition; Q14191; WRN helicase unwinding, fluorescent forked duplex, kinetic; Potency, µM (doses to about 114 µM), for inactives: at the highest dose activity change, negative = inhibition, hits mostly inhibitors; 360,000 tested, 0.46% active; also: potency is read from the fitted curve at half-maximal effect; % is scaled to controls: 0 for no effect and ±100 for the full control effect; nearly all actives have a fitted effect of over 55% in size
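Fluorescence dequenching readout, ex 525 nm/em 598 nm, kinetic mode: forked duplex DNA (100 nM final) with adjacent fluorophore and quencher unwound by WRN (20 nM final) with 2 mM ATP. Compound preincubation 15 min, room temperature.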
PI5P4K alpha inh: PI5P4K alpha (human) kinase inhibition. 330,000 tested, 1.2% active. max response, %. PI5P4Kalpha enzyme, ADP-Glo luminescence, 60 min; active compounds read low; active = max response of -50% or lower; inconclusive = between -30% and -50%; inactive = -30% or higher; also: value at the top dose of about 77 µM; % is scaled to controls: 0 for no effect and ±100 for the full control effect
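Reactions run in 0.038 M HEPES pH 7.4, 0.28 mM EGTA, 0.1% CHAPS and 5% DMSO, with PI5P4Kalpha, substrate, compound and 5 microM ATP final, one hour at room temperature. Readout is ADP-Glo luminescence.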
PLK1 PBD block: inhibitors of human PLK1 polo-box domain binding; 360,000 tested, 2.8% active; Potency, µM, inactives show max response, negative = inhibition, hits mostly inhibitors; Plk1 PBD binding of FITC phosphopeptide, fluorescence polarization; P53350; also: potency is read from the fitted curve at half-maximal effect; series mostly up to about 57 µM; % is scaled to controls: 0 for no effect and ±100 for the full control effect; nearly all actives have a fitted effect of over 65% in size
Active calls of the source: *; ? = inconclusive; nt = no result shown; [ ] = remark or other dose. Unless noted, calls follow the shape of the dose curve; as a rule, active = well fitted curve in the direction sought with a large enough effect; inconclusive = small, poorly fitted or top-dose-only effect, or another doubt; inactive = no such curve, though single readings can be large; an effect the other way counts as inactive or inconclusive.

SMILES | FEN1 inhibitor | VDR inh | TCR act | WRN inhibitor | PI5P4K alpha inh | PLK1 PBD block
O=C(N/N=C/c1cc2c3c(c1O)CCCN3CCC2)c1ccccc1O | -9% | -17% | 7%[46.1 µM] | ? | -14 | -10%
O=C(O)COc1ccc(Br)cc1/C=C1/SC(=O)N(CC(=O)N2CCCC2)C1=O | 0% | ? | -2% | ? | 2 | -28%
O=C1CC(c2ccc3c(c2)OCCO3)Oc2ccccc21 (centres undefined) | -22% | -14% | -4% | -3% | 0 | 8.4µM*
O=C(Nc1cccc(-n2cnnn2)c1)c1ccc(Cl)cc1Cl | 5% | -23% | -5% | 2% | -9 | 30µM*
CCOC(=O)C1CCN(C2=NC(=O)/C(=C/c3ccc(Cl)cc3)S2)CC1 | 0% | -4% | -2% | -1% | -2 | -10%
Cc1ccc(OCC(=O)Nc2cc(C(=O)O)cc(C(=O)O)c2)cc1C | -12% | 18µM* | 2% | 79µM* | -55* | 3µM*
Cc1nc2ccccc2c(=O)n1/N=C/c1ccccc1O | -11% | 1% | 1% | -6% | 0 | -4%
CCOC(=O)c1ccccc1NC(=O)N1CCC(CN2CCOCC2)CC1 | -6% | 13% | nt | nt | nt | nt
COc1cc(CN2CCN(c3ccccc3F)CC2)c([N+](=O)[O-])cc1OC | 2% | -16% | 13%[46.1 µM] | 8% | -2 | 27µM*
S=C(c1ccccc1)N1CCN(c2ccccc2)CC1 | -12% | -12% | 2% | -22% | 3 | 27µM*
CCCCC[C@@H](/C=C/C1C(=O)C=C[C@H]1C/C=C\CCCC(=O)OC)OC(C)=O (some centres undefined) | ? | 10µM* | 10% | -17% | -9 | -22%
COc1ccc(C2/C=C\CN(C(=O)C3CCCCC3)C(Cc3ccccc3)C(=O)N2Cc2ccc(F)cc2)cc1 (centres undefined) | -10% | 3% | nt | nt | nt | nt
COC(=O)[C@@]1(C)[C@H]2C(=O)N(Cc3ccccc3)C(=O)[C@H]2[C@H]2CN=C(SCC(=O)c3ccccc3)N21 | -4% | 20µM* | 6%[46.1 µM] | 9% | -25 | ?
CC(C)c1ccc(/C=C2\C=Cc3ccccc32)cc1 | -24% | nt | nt | nt | nt | nt
CCc1ccccc1NC1=NCC(=O)N1C1CCCC1 | -4% | -27% | -6% | 0% | -7 | 30µM*
Cc1c(C(=O)Nc2cccc(C#N)c2)sc2nc3n(c(=O)c12)CCCCC3 | 28% | 4% | nt | nt | nt | nt
O=C(CSc1nnc(-c2ccccc2)o1)c1nnc(-c2ccccc2)o1 | 9% | 13% | -42% | -22% | -53* | -23%
CN1C(=O)C[C@H](C(=O)O)[C@@H]1c1cccnc1 | nt | 7% | nt | nt | nt | nt
COc1ccc(OC)c(CNS(=O)(=O)c2ccc(-c3cc(C(F)(F)F)on3)s2)c1 | -16% | 16% | nt | nt | nt | nt
CC(=O)Nc1ccc(NC(=O)c2nc(S(=O)(=O)Cc3ccc(F)cc3)ncc2Cl)cc1 | -11% | ? | nt | nt | nt | nt
COc1ccc(C(=O)OCC(=O)N2CCc3ccccc3C2)cc1OC | 2% | 5% | -6%[46.1 µM] | -15% | 2 | 2%
CC(=O)OCCOc1nc(NC(C)C)nc(NC(C)C)n1 | 4% | ? | 2%[46.1 µM] | 1% | 4 | 30µM*
COc1cc(/C=C/C(C)=O)cc(OC)c1OC | 1% | -12% | 1% | 6% | -2 | 30µM*
O=C(CSc1nccn1-c1cccc(Cl)c1)Nc1ccc2c(c1)OCO2 | 20% | 11% | nt | nt | nt | nt
Cc1ccc(NC(=O)C2CCN(c3nc(-c4ccc(C(C)C)cc4)no3)CC2)c(Cl)c1 | -6% | 3% | nt | nt | nt | nt
SMILES | FEN1 inhibitor | VDR inh | TCR act | WRN inhibitor | PI5P4K alpha inh | PLK1 PBD block
O=C(CNC(=O)c1ccc(Cl)cc1)OC1CCOC1=O (centres undefined) | -10% | -12% | -3% | -1%[57.1 µM] | 3 | 24µM*
O=C(NN=Cc1cc(Br)c(O)c(Br)c1)c1ccccc1NS(=O)(=O)c1cccs1 | -13% | -7% | 5% | -33% | -67* | ?
O=C(CSc1nnc(-c2cnccn2)n1Cc1ccco1)c1ccccc1 | -13% | -16% | 5% | -11% | -2 | 1%
O=C(Cc1ccccc1)NNC(=O)Cc1ccccc1 | -3% | 16% | -22% | 1%[57.1 µM] | 2 | -11%
CC1CCN(S(=O)(=O)c2ccc3c(c2)N(CC(=O)NC(C)c2ccccc2)C(=O)CS3)CC1 (centres undefined) | 8% | 1% | nt | nt | nt | nt
Cc1oc(-c2ccccc2)cc1C(=O)Nc1ccccc1 | 4% | 2% | -5% | -2% | 0 | -14%
CCOc1ccc(N(C)C(CNS(=O)(=O)c2ccccc2)c2ccccc2)cc1 (centres undefined) | 3% | 25% | nt | nt | nt | nt
COC(=O)c1c(NC(=O)C(=O)N2CCCC2)sc2c1CC(C)(C)OC2 | 11% | 1% | 3% | 11% | 0 | -3%
O=C(Nc1ccnc(=O)[nH]1)c1sc2ccccc2c1Cl | 3% | -15% | -7% | 6% | -14 | 27µM*
Brc1cc2c(cc1Br)OCCOCCOCCOCCO2 | 2% | 28µM* | 3% | ? | ? | 4.2µM*
C#CCOCCOCCOCCNc1nc(N2CCN(C(=O)CCCCCCCCCCNC(=O)[C@@H](CCSC)n3cc(CCO)nn3)CC2)nc(N2CCN(C(=O)CCCCCCCCCCNC(=O)[C@H](CO)n3cc(CCCCCN)nn3)CC2)n1 | ? | 8% | -4% | 50µM* | ? | -6%
Oc1ccc(OCc2ccccc2)cc1 | nt | -6% | nt | nt | nt | nt
CC(C)(C)NC(=O)CSc1nc2ccc(NC(=O)CSc3nnnn3Cc3ccccc3)cc2s1 | 3% | 16% | -2% | 2% | -20 | -17%
COc1ccc(Cl)cc1C(=O)C1CCCN(Cc2cnc(N3CCOCC3)s2)C1 (centres undefined) | -10% | ? | -14% | -4% | -14 | 13µM*
CCCC(=O)c1ccc(OC(=O)c2c(-c3ccccc3Cl)noc2C)cc1 | -2% | 15% | nt | nt | nt | nt
CC(=O)N1c2ccccc2C(C)(c2ccc(C)cc2)CC1(C)C (centres undefined) | ? | -28% | nt | nt | nt | nt
CC(C)NC(=O)Nc1ccc2c(c1)CC(=O)N([C@@H](C)CO)C[C@H](C)[C@@H](CN(C)C(=O)NC1CCCCC1)O2 | -5% | 89µM* | -13% | -4% | -1 | -15%
CN(C)/C=N/c1nc2nccc(-c3ccccc3)n2n1 | -3% | -13% | -2% | 9%[57.1 µM] | -12 | 27µM*
O=C(CNS(=O)(=O)c1ccccc1)NCC(=O)OCc1ccc(Br)cc1 | ? | ? | -17% | 8% | -29 | 12µM*
O=C(CCn1c2c(c3ccccc31)CCCC2)NNC(=O)c1ccc(Cl)c([N+](=O)[O-])c1 | 4% | ? | -1%[46.1 µM] | -14% | 4 | 30µM*
O=C(Nc1cccc(Cl)c1)O/N=C\c1ccncc1 | -5% | 5% | nt | 4% | nt | 9.5µM*
O=C(CNC1CCCCCC1)c1cccs1 | 1% | ? | -3%[46.1 µM] | -22% | -9 | 30µM*
O=C1/C(=C\c2ccc(O)cc2)SC(=S)N1c1cccnc1 | ? | 10% | 1% | -10%[11.6 µM] | -6 | -6%
O=C(O)c1cc(N=Nc2ccc(-c3ccc(N=Nc4ccc(O)c(C(=O)O)c4)cc3)cc2)ccc1O | nt | 13µM* | nt | nt | nt | nt
